Here are results for 66 compounds from ChEMBL document CHEMBL3988442, “University of Dundee, Small-Polar-MMV Screening Library” (2021).

Each structure is given as a SMILES string. Among all 69,000 compounds or so, about 1,000 (1.4%) showed an effect of 50% or more. What follows is part of a selection rich in strong results, with near analogues and random picks from the rest.

The assay deals with Leishmania donovani. Description: Leishmania intramacrophage assay. On the set-up: scale not given: in the data most compounds retested in dose-response had high values. It counts as functional, organism-based.

Consider `CN1C(=O)C(c2ccccc2)CC12CCN(CCN)CC2` (stereo unspecified), for which the “Percent Effect” value (30.3 µM, […]) was determined as 16.5%.
As to `CCc1cc(NCCCN(C)C2CCCC2)ncn1`, the “Percent Effect” value (30.3 µM, […]) amounted to 22.72%.
Still for that read-out and setting: for `CCc1cc(NCCCOC2CCCC2)ncn1` the value was 51.18%.
Take `CCc1cc(NCCCOC2CCN(C)CC2)ncn1`: the “Percent Effect” value (30.3 µM, […]) is reported as -6.301%.
For `Cn1ccc(CN2CCC3(CCCN3CC3CC3)CC2)n1.O=C(O)C(F)(F)F.O=C(O)C(F)(F)F`, the “Percent Effect” value (30.3 µM, […]) is 41.38%.
Still for that read-out and setting: for `O=C(CC1CN(Cc2ccccc2)CCO1)NC1CCSCC1` (stereo unspecified) the value was 18.94%.
On to `Cc1ccc(CC(=O)N(C)CC2(O)CCN(c3ccccn3)C2)s1` (stereo unspecified), for which the “Percent Effect” value (30 µM, 30.03 µM) stood at 24.75%.
In the case of `CC(=O)c1cnc(NCCN2CCCC(c3ccccc3)C2)nc1C` (stereo unspecified), the “Percent Effect” value (30.3 µM, […]) is on record as -39.73%.
For `O=C(C1COCCO1)N1CCN(CC(F)(F)F)c2ccccc21` (stereo unspecified), where the note is “30.3 µM, […]”, the “Percent Effect” value is 56.8%.
Turning to `O=C(C1CCCOC1)N1CCN(CC(F)(F)F)c2ccccc21` (stereo unspecified), the “Percent Effect” value (30.3 µM, […]) is -20.84%.
On the same count and under the same terms, in the case of `O=C(C1CCOC1)N1CCN(CC(F)(F)F)c2ccccc21` (stereo unspecified) it was 25.18%; in that of `CC(C)(C)c1cc(CN2C[C@H]3CC[C@@H]2CN(Cc2cscn2)C3)n[nH]1`, 99.99%; in that of `CC(C)(C)c1cc(CN2C[C@@H]3CC[C@H](C2)N(Cc2ccccn2)C3)n[nH]1`, 9.516%.
Regarding `CC(C)Cc1cc(CN2C[C@H]3CC[C@@H]2CN(Cc2cscn2)C3)n[nH]1`, the “Percent Effect” value (30.3 µM, […]) is recorded as 2.738%.
In the case of `CCCc1n[nH]c(C2CN(C(=O)c3ccco3)CCO2)n1` (stereo unspecified), for the setting “30 µM, 30.03 µM”, the “Percent Effect” value is reported as 22.5%.
With `CCN(CC)CCCNc1nc(C)nc2c1CCN(C)C2.O=C(O)CC(O)(CC(=O)O)C(=O)O`, the “Percent Effect” value (30.3 µM, […]) is recorded as 53.93%.
On to `Cc1nc2c(c(NCCN3CCOCC3)n1)CCN(C)C2`, for which the “Percent Effect” value (30.3 µM, […]) is 32.47%.
The same measure, in the same setting: in the case of `Cc1nc2c(c(NCCCN3CCOCC3)n1)CCN(C)C2` it was 22.12%; in that of `Cc1nccc([C@H]2C[C@@H]3CCN(C(=O)c4c(C)noc4C)C[C@H]3O2)n1`, 16.88%; in that of `Cc1ccccc1OCCSc1nnc(CC2CCS(=O)(=O)C2)n1C` (stereo unspecified), 22.12%.
On to `COCc1cc(N2CCOC(c3ccc(Cl)cc3)C2)ncn1` (stereo unspecified), for which, where the note is “30.3 µM, […]”, the “Percent Effect” value is on record as 15.44%.
In the case of `COCc1cc(N2CCOC(c3ccc(Cl)c(Cl)c3)C2)ncn1` (stereo unspecified), the “Percent Effect” value (30.3 µM, […]) worked out at 54.26%.
As for `COCc1cc(N2CCOC(c3ccc(F)cc3)C2)ncn1` (stereo unspecified), the “Percent Effect” value (30.3 µM, […]) is -18.01%.
Consider `CCCOC1CCCN(Cc2nc(-c3ccc(F)cc3F)oc2C)C1` (stereo unspecified), for which, where the note is “30.3 µM, […]”, the “Percent Effect” value was -16.44%.
Turning to `COc1ccc(-c2nc(CN3CCCC(OC)C3)c(C)o2)c(F)c1` (stereo unspecified), for the setting “30.3 µM, […]”, the “Percent Effect” value turned out to be 76%.
Still for that read-out and setting: in the case of `COCc1ncn(Cc2nc(-c3ccc(OC)cc3F)oc2C)n1` it was -35.79%; in that of `COc1cccc(CN(C(=O)Nc2nncs2)C2CCC(O)CC2)c1` (stereo unspecified), 1.528%.
Turning to `O=C1NC2(CCN(C(=O)c3ccnnc3)CC2)CC1c1ccccc1` (stereo unspecified), the “Percent Effect” value (30.3 µM, […]) was 21.04%.
As for `CC(=O)c1ccccc1-c1nc(CC2CCN(C)CC2)no1`, the “Percent Effect” value (30.3 µM, […]) worked out at 87.64%.
For `COC(=O)c1cccc(-c2nc(CC3CCN(C)CC3)no2)c1`, the “Percent Effect” value (30.3 µM, […]) was 10.91%.
Consider `CCCN1CCC(Cc2noc(-c3cccnc3OC)n2)CC1`, for which the “Percent Effect” value (30.3 µM, […]) is listed as 57.42%.
Same read-out and setting: for `CCCN1CCC(Cc2noc(-c3cc4cccnc4nc3C)n2)CC1` the value was 32.81%; for `CCCN1CCC(Cc2noc(-c3ncccc3C)n2)CC1`, 17.75%.
On to `CN1CCC(Cc2noc(-c3cccc4c3OCC4)n2)CC1`, for which the “Percent Effect” value (30.3 µM, […]) stood at 31.67%.
With `CSCc1noc(CNC(=O)C2CCN(C3CCCCC3)CC2)n1`, the “Percent Effect” value (30.3 µM, […]) stood at 24%.
For the compound `Cc1noc(C)c1CN(C)c1ncnc2ccccc12`, the “Percent Effect” value (30.3 µM, […]) came out at 12.67%.
Regarding `CC(Cn1cc(Br)cn1)C(=O)Nc1ccc(Cl)cn1` (stereo unspecified), under “30.3 µM, […]”, the “Percent Effect” value is recorded as -88.88%.
Turning to `CC(C)c1nc(C2CCCN(C(=O)CCn3cncn3)C2)no1` (stereo unspecified), the “Percent Effect” value (30 µM) is recorded as 13.68%.
With `O=C(Cc1ccc(F)cc1)NCCNc1cc(N2CCCC2)ncn1`, the “Percent Effect” value (30.3 µM, […]) is listed as -9.653%.
Same read-out and setting: in the case of `CCN1CC(COC(=O)c2ccc(Br)cc2F)CC1=O` (stereo unspecified) it was 87.43%.
Still for that read-out and setting: for `CCN1CC(COC(=O)c2ccc(N(C)C)cc2F)CC1=O` (stereo unspecified) the value was 23.8%.
As to `CCN1CC(COC(=O)c2cc(Br)ccc2F)CC1=O` (stereo unspecified), the “Percent Effect” value (30.3 µM, […]) is recorded as -7.569%.
Consider `COc1ccccc1CC(=O)N1CCCC1Cn1nc(C)cc1C` (stereo unspecified), for which, under “30.3 µM, […]”, the “Percent Effect” value is 13.95%.
On the same count and under the same terms, for `O=C1O[C@@H]2CN(Cc3cccc(O)c3)C[C@@H]2N1CCCN1CCOCC1` the value was 8.802%.
As for `CCOc1ccc(Cl)c(C(=O)NC)n1`, the “Percent Effect” value (30 µM) is on record as 10.53%.
`O[C@@H]1C[C@@H](c2nc(-c3ccccc3)no2)N(CC2CCCCC2)C1`: the “Percent Effect” value (30.3 µM, […]) is on record as 18.41%.
On to `COc1ccnc(CN(C)C(=O)CSc2nnc(N)s2)c1`, for which the “Percent Effect” value (30.3 µM, […]) was 23.55%.
On to `CCn1ccc(CN(C)C(=O)CSc2nnc(N)s2)n1`, for which, where the note is “30.3 µM, […]”, the “Percent Effect” value stood at 54.38%.
Consider `COc1ccc(CN(C)C(=O)CSc2nnc(N)s2)c(OC)c1OC`, for which the “Percent Effect” value (30.3 µM, […]) is given as 28.05%.
Take `CC(C(=O)N1CCCCC1)N1CCN(c2ncc(Cl)cn2)CC1` (stereo unspecified): the “Percent Effect” value (30.3 µM, […]) is recorded as 6.463%.
As to `CS(=O)(=O)C1CCN(S(=O)(=O)c2ccc(F)c(F)c2)CC1`, where the note is “30.3 µM, […]”, the “Percent Effect” value is listed as -2.266%.
With `CS(=O)(=O)C1CCN(S(=O)(=O)c2ccc(F)c(F)c2)C1` (stereo unspecified), the “Percent Effect” value (30.3 µM, […]) is 54.9%.
In the case of `Cc1cc(S(=O)(=O)N2CCC(S(C)(=O)=O)C2)ccc1F` (stereo unspecified), the “Percent Effect” value (30.3 µM, […]) stood at 24.83%.
For `O=C(NCc1ccccn1)N1CC=C(c2ccccc2)CC1`, where the note is “30.3 µM, […]”, the “Percent Effect” value is 1.233%.
On to `Cc1nc(C2CCN(C)CC2)cc(N2CCOc3ccc(Cl)cc3C2)n1`, for which the “Percent Effect” value (30.3 µM, […]) was 85.22%.
The same measure, in the same setting: in the case of `CCN(C)CC(=O)N1CCC(c2cc(N3CCOCC3)nc(C)n2)CC1` it was -5.475%.
For `COc1ccc(C(=O)N2CCN(c3cc(CCN)nc(C)n3)CC2)cc1`, the “Percent Effect” value (30.3 µM, […]) is 0.4639%.
Regarding `Cc1nc(N)nc(N2CCOc3ccc(CO)cc3C2)c1C`, where the note is “30.3 µM, […]”, the “Percent Effect” value is recorded as -5.312%.
Turning to `Cc1nc(C2CCNCC2)cc(N2CCOc3ccccc3C2)n1`, under “30.3 µM, […]”, the “Percent Effect” value is reported as 38.29%.
As to `Cc1nc(CCN)cc(N2CCC(O)(c3ccc(Cl)cc3)CC2)n1`, under “30.3 µM, […]”, the “Percent Effect” value came to 77.75%.
Same read-out and setting: for `Cc1nc(CCN)cc(N2CCC(O)(c3ccccc3)C2)n1` (stereo unspecified) the value was 11.63%; for `Cc1nc(CCN)cc(N2CCOc3ccc(Cl)cc3C2)n1`, 63.66%; for `Cc1nc(CN)cc(N2CCC(O)(c3ccc(Cl)cc3)CC2)n1`, -13.57%.
As to `COc1cc2nc(NCCNS(C)(=O)=O)cc(C)c2cc1OC`, the “Percent Effect” value (30.3 µM, […]) was -28.24%.
Same read-out and setting: for `O=C(O)C(F)(F)F.O=C(O)C(F)(F)F.c1csc(CN2CCCC3(COCCN(Cc4c[nH]nn4)C3)C2)c1` (stereo unspecified) the value was 14.23%; for `Cc1ccccc1C1(C(=O)N2CCOC(C)C2)CCOCC1` (stereo unspecified), -3.571%.
